Laboratory results from PMC12864922, “TDP-43 directly inhibits mRNA accumulation in neurites through modulation of mRNA stability”.
Over roughly 9,900 sequences, “r (bound/input frequency ratio)” has its median near 0.7; the highest 2% begin near 6.5. The sample as a whole holds a higher share of the highest values than the screen did.

B1: ENSMUSG00000029636.202|Wasf3|244:248 (ssRNA)
RNA: GGGAGUUCUACAGUCCGACGAUCGCUUCGAUAUCCGCAUGCUAACCAAAUGGCGAUUCCAUAGUCCUGGCUGAGGCAGGGGCUCAAAGUCCAGUGUCUGCUUUGCAAUUCUGGAAGGACAGCUGCUUAUUUAAAUAAGUCUGUGAUAUCCGCAGGCUUGGGUUACAGGGAGGACCUUGCAGAGGGACCAGGACACUGCCUUCCCUUAGGUGCAUUAUUUACGUGGCCUGCAGCUCUUAAUAUCUCUCACUGUUUAUGAAAAGAAAGAUUCAGAUCCGGGGUGACAUACACACAGUUGACAGGGCUCUUGCGGUCGCACUAGUGUGGAAUUCUCGGGUGUCAAGG
B2: ENSMUSG00000061578.835|Ksr2|29:33;71:75;146:150 (ssRNA)
RNA: GGGAGUUCUACAGUCCGACGAUCGCUUCGAUAUCCGCAUGCUAAAGGGCUCAGUCCAUAGCUGCCUGACUCACACAUUCUAGGCCUUUCUUGAGGCAAGUGUUCAUCAUGAUACACACAGGGUGAGGAGGAGUUUCUUCAUGGCAAACAGGAAGCAAAGAGCAAUACAGGAAAAGGUCAGGGGUGAGAACACACAUUGCCACUUCCUCCAGCUAGGACCUUUGAGCAUCACAUUGUGAAGCCAUCCAGGGACUUGGGGGUUAGGUCAGAGGUAUCAAUACAUCUCCGGAAACAUCGUCACAGACUCUUGCGGUCGCACUAGUGUGGAAUUCUCGGGUGUCAAGG
B3: ENSMUSG00000004113.468|Cacna1b (ssRNA)
RNA: GGGAGUUCUACAGUCCGACGAUCGCUUCGAUAUCCGCAUGCUAGCAAAAAUUUAUAUUUAACAGUGUUGAGAGAGAGAGAGAGAGAGCGAGAGAGAGAGAGAUCCAGUCAUGCAACACAAAUGGGAUCUACUUUUAAACAACAGUCCUUUGACUAGUUUGCUGCCUGAAUAAUAUUUACAAACUAAACUUUGGAUUCUGCUCUUGUUUCUACAAUGAUUUUUUGUAUAAAGCAAAGUCCUUGGAUUAAAUAAAAACAACCCAAAAAAAAAAUCAAAAUCAAAACCCAGGAUGCAACUGGGUGACUCUUGCGGUCGCACUAGUGUGGAAUUCUCGGGUGUCAAGG
B4: ENSMUSG00000058297.109|Spock2|57:62 (ssRNA)
RNA: GGGAGUUCUACAGUCCGACGAUCGCUUCGAUAUCCGCAUGCUAUGUACACACAGCAAGGCUUACUAUCCGUCUCCUGACAUCCGAAGAGCUCGUCGCAGCACACACUAAUGGCCCUUGGGCUGCACGUGGUUAAGCAUAGCUGUCUCUGUGGCCCAACACAAAGAGGUAAACUUACUUAAAACACAGGGGUUUUGUUGCUGUUUGUUUUUUGUUAGUUUGUUUGUUGAUAAUUGGAUUGAGGAGUUAAUCCUCUGUCACAAUGUCAAAAGCAUGGACAUCCCUGAUAGAUUAUCUCUCAACCUCUCUUGCGGUCGCACUAGUGUGGAAUUCUCGGGUGUCAAGG

These binders were tested against TDP-43 (Homo sapiens, UniProt Q13148 1-414) (assay: RNA Bind-n-Seq with designed 260-mer pool; 25 mM Tris-HCl, 150 mM KCl, 3 mM MgCl2, BSA (printed 500 mg/mL), 20 units/mL SUPERase IN; pH not stated; 500 nM RNA pool, 1 h, 4 C; TDP-43 5, 50, 500 nM; high values mean tight binding). Details: protein: recombinant; tags: SBP (GST cleaved off with PreScission; pGEX-GST-SBP).
Method in brief: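 The incubation lasted 1 h at 4 °C and used 500 nM of an in vitro-transcribed 260-nt 3′ UTR oligo pool with recombinant SBP-tagged TDP-43 at 5, 50 or 500 nM immobilized on streptavidin beads. It took place in 25 mM Tris-HCl, 150 mM KCl, 3 mM MgCl2, BSA and SUPERase IN. Bound RNA was washed, eluted with biotin, converted to cDNA, PCR-amplified and sequenced to give R, each oligo's normalized abundance in the bound sample divided by that in input. Two independent protein batches provided the duplicates.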

TDP-43, sequence (Q13148 whole entry): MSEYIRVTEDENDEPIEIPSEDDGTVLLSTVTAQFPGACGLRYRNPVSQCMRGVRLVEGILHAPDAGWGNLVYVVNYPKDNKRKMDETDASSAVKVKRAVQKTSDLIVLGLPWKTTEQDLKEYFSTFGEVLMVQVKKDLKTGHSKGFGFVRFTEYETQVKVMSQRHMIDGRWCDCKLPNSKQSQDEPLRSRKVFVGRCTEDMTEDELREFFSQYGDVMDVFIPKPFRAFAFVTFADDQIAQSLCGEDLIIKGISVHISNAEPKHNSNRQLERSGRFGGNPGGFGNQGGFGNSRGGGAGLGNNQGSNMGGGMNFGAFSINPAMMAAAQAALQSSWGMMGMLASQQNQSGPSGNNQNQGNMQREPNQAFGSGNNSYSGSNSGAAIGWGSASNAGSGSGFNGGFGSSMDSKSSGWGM

| Binder | binding signal |
| --- | --- |
| B1 | 0.996 R (bound/input frequency ratio) |
| B2 | 0.305 R (bound/input frequency ratio) |
| B3 | 0.308 R (bound/input frequency ratio) |
| B4 | 1.85 R (bound/input frequency ratio) |
